Holding throughout (test): NCI-60 one-dose screen, 48 h (100 = growth as untreated, 0 = no growth, -100 = all killed)
Holding throughout (conditions): 10 µM unless noted

The test system of assay [1] is NCI-H226 lung.
Assay [2] concerns NCI-H322M lung.
Assay [3] deals with HOP-62 NSCLC.
For assay [4], the system named is NCI-H460 lung.
Assay [5] relates to HOP-92 NSCLC.
For assay [6], the system named is NCI-H522 lung.
In assay [7] the test system is A549/ATCC NSCLC.
Assay [8] has as its system 786-0 renal.
In assay [9] the test system is COLO 205 colon.
Assay [10] deals with DU-145 prostate.
Assay [11] deals with K-562 leukemia.
Assay [12] deals with MALME-3M melanoma.
In assay [13] the test system is MDA-MB-231 breast.
The test system of assay [14] is RXF 393 renal.
The subject of assay [15] is SF-268 CNS.
Assay [16] relates to SF-295 CNS.
Assay [17] has as its system SF-539 CNS.
In assay [18] the test system is UACC-257 melanoma.
Assay [19] concerns M14 melanoma.

Compounds without any hit were thinned out: in the full panel of roughly 83,000, 20% have a hit.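 Treatment: one concentration, 48 hours, 96-well format. Scoring: percent growth, with anything below 10 considered active.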 A number with no mark means an inactive call. Active and inactive are the calls of the source.

For the molecule `Cc1[nH]c(=S)[nH]c(=O)c1C`, the growth in [1] was 99.7%; in assay [2], 114%; in assay [3], 107%; in assay [4], 109%; in assay [5] it was 125%; in assay [6], 95.4%. The growth is 94.3% in assay [7]; 106% in [8]; 115% in assay [9]; 110% in assay [10]; 99.7% in [11]; 109% in assay [12]. In addition, the growth in [13] was 105%; in assay [14], 115%; in assay [15], 108%; in assay [16] it was 103%; in [17] it was 103%; in assay [18], 92.9%. The growth in assay [19] was 109%.
As for `CCN(CC)CCCC(C)NC(=S)N/N=C(\C)c1ccccn1` (stereo unspecified), the growth in assay [1] is 33.2%; in [2] it was 31.9%; in assay [3], 45.4%; in [4], 24.7%; in [5], 46.1%; in assay [6], 47.2%. Also, the growth is 48.9% in assay [7]; 23.4% in assay [8]; 28.9% in assay [9]; 42.1% in assay [10]; 38.7% in assay [11]; 33.5% in assay [12]. The growth in [13] is 36.8%; in [14] it was 49.4%; in assay [15], 43.7%; in [17], 31.2%; in assay [18] it was 57.4%; in [19] it was 37.2%.
Take `C[n+]1cc2cc3c(cc2c2ccccc21)OCO3`: the growth in assay [1] was 55.3%; in [2], 39%; in assay [3], 33.7%; in assay [4] it was 59.2%; in [5] it was 82%; in assay [7] it was 15.1%. Also, the growth was 51.4% in assay [8]; 75.6% in assay [9]; 57.3% in assay [10]; 49.1% in [11]; -0.635% (active) in assay [12]; 90.1% in assay [13]. For the same molecule, the growth in assay [15] is -0.333% (active); in [16] it was 9.18% (active); in assay [17] it was 38.8%; in assay [18] it was 69.5%; in [19], 81.4%.
Regarding `CCOC(=O)c1ccc(C(C)(C)C)cc1`, the growth in [1] is 101%; in [2], 101%; in assay [3] it was 107%; in [4], 109%; in assay [5] it was 117%; in assay [6], 105%. The growth in [7] is 102%; in [8], 104%; in assay [9] it was 108%; in assay [10], 104%; in assay [11], 94.5%; in assay [12], 103%. For the same molecule, the growth in assay [13] is 114%; in [14] it was 118%; in [15], 98.9%; in assay [16] it was 108%; in assay [17], 110%; in assay [18] it was 99.9%. Besides, the growth in [19] is 104%.
As for `C=CCC(O)C=C` (stereo unspecified), the growth in [1] is 103%; in assay [2], 91.7%; in assay [3] it was 109%; in assay [4] it was 107%; in [5], 109%; in [6], 108%. Besides, the growth in assay [7] is 99.4%; in assay [8], 97.5%; in assay [9], 106%; in [10], 111%; in assay [11], 91.4%; in assay [12], 80.7%. Also, the growth in [13] is 108%; in assay [14], 107%; in [15] it was 111%; in [16], 99.6%; in assay [17] it was 104%; in assay [18] it was 93.5%. For the same molecule, in assay [19], the growth was 104%.
For the molecule `CC1(C)OC(=O)CC1=O`, the growth in [1] is 76.1%; in assay [2], 108%; in assay [3], 97.9%; in assay [4], 104%; in [5], 81.2%; in [6] it was 86.4%. Moreover, the growth in [7] is 69%; in [8], 98.4%; in assay [9], 99.6%; in assay [10] it was 109%; in assay [11], 92.2%; in assay [12], 105%. Further, the growth in assay [13] was 104%; in [14] it was 103%; in assay [15], 103%; in assay [16] it was 106%; in assay [17] it was 102%; in assay [18], 89.4%. Further, in [19], the growth is 93.9%.
For the molecule `NCCCN1CCCC1=O`, the growth in assay [1] is 109%; in assay [3], 112%; in assay [4], 113%; in assay [5] it was 105%; in [6], 92.6%; in assay [7], 91%. For the same molecule, the growth is 105% in assay [8]; 111% in assay [9]; 114% in [10]; 114% in assay [11]; 99.1% in [12]; 108% in assay [13]. The growth is 122% in assay [14]; 113% in assay [15]; 111% in [16]; 109% in assay [17]; 97.3% in assay [18]; 113% in [19].
Consider `COc1nc(Nc2cccc(C(F)(F)F)c2)nc(OC)n1`, for which the growth in assay [1] is 96.8%; in assay [2], 96.9%; in assay [3], 98.8%; in assay [4], 106%; in assay [5], 92.4%; in assay [6], 75%. In addition, the growth was 102% in [7]; 96.8% in [8]; 109% in assay [9]; 105% in assay [10]; 87% in [11]; 116% in [12]. Further, the growth in [13] is 90.7%; in [14], 102%; in [15] it was 98.4%; in assay [16], 88.4%; in [17] it was 98%; in [18], 121%. For the same molecule, in [19], the growth was 113%.
With `Cc1ccccc1CC(N)C(=O)O` (stereo unspecified), the growth is 115% in assay [1]; 98.6% in [2]; 103% in assay [3]; 109% in [4]; 92.3% in assay [5]; 112% in assay [6]. Besides, the growth was 107% in assay [7]; 107% in assay [8]; 114% in assay [9]; 115% in [11]; 116% in [12]; 116% in [13]. Also, the growth in assay [14] was 137%; in assay [15], 101%; in [16], 99.6%; in assay [17] it was 116%; in assay [18], 109%; in assay [19], 100%.

The record behind these values is PubChem BioAssay (NCI).
